{"source": "PubChem BioAssay AID493170", "about": "(National Center for Advancing Translational Sciences (NCATS), 2011)", "note": "Inconclusive results are not listed. A call without a number means that no potency is given here. Calls of active or inactive are those of the source. Calls follow the shape of the dose curve; as a rule, active = well fitted inhibition curve with a large enough effect; inconclusive = small, poorly fitted or top-dose-only effect, or effect the other way; inactive = flat fitted curve, though single readings scatter. Potency is read from the fitted curve at half-maximal effect."}
{"molecular_target": "Ubiquitin carboxyl-terminal hydrolase 2 (Homo sapiens) (UniProt O75604)", "sequence (O75604 whole entry, looked up)": "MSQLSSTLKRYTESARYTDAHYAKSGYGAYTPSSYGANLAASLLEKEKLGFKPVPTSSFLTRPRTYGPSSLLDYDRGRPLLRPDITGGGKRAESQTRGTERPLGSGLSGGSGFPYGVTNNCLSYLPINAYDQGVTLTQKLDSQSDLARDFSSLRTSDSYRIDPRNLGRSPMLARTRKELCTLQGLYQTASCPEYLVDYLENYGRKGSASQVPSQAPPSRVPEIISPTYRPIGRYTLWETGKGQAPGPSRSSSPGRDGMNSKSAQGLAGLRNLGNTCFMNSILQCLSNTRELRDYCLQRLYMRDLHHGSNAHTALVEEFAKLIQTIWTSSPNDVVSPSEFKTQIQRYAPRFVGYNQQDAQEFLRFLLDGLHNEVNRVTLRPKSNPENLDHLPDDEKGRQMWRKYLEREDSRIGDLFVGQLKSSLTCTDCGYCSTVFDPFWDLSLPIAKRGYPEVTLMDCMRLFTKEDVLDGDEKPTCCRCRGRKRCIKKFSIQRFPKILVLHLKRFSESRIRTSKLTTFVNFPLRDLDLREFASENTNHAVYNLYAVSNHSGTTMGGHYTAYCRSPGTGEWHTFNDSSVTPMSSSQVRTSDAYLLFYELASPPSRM", "experiment": "Ub-rhodamine 110 based assay for inhibitors Ubiquitin-specific Protease USP2a; also: nearly all actives have a fitted effect of over 50% in size", "conditions": "USP2a Ub-rhodamine110 cleavage, fluorescence; series mostly up to 38.3 µM", "method_in_brief": "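5 nM USP2a preincubated with compounds for 30 min at RT in 20 mM Tris-HCl pH 8.0, 2 mM CaCl2, 2 mM beta-mercaptoethanol, 0.05% CHAPS. Cleavage of 150 nM Ub-rhodamine 110 read kinetically (Ex 485/Em 531) for 7 min.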"}
{"compound": "Cc1nn(C)cc1CNC(=O)c1ccc(Br)o1", "Potency": "inactive"}
{"compound": "N=c1sccn1CC(=O)Nc1ccc(S(=O)(=O)N2CCOCC2)cc1", "Potency": "inactive"}
{"compound": "Nc1cc(=O)[nH]c(SCc2cccc(Cl)c2)n1", "Potency": "inactive"}
{"compound": "COC(=O)c1c(NC(=O)c2cccnc2)sc(C)c1C", "Potency": "inactive"}
{"compound": "Cc1ccccc1OCCn1nc(C(=O)O)c2ccccc2c1=O", "Potency": "inactive"}
{"compound": "CCOc1ccc(-c2ccc(/C=C3/C(=N)N4C(C)=CSC4=NC3=O)o2)c([N+](=O)[O-])c1", "Potency": "7.94 µM (active)"}
{"compound": "Cc1ccc(SCc2cc(=O)c3c(=O)n(-c4ccccc4)[nH]c3[nH]2)cc1", "Potency": "inactive"}
{"compound": "Cc1ccc(C(=O)Oc2coc(CSc3nnc(NC(=O)c4cccs4)s3)cc2=O)cc1", "Potency": "11.2 µM (active)"}
{"compound": "CCCCCCCCCCOC(=O)Cn1c(COc2ccccc2C)[n+](C)c2ccccc21", "Potency": "inactive"}
{"compound": "N#Cc1c(NC(=O)CSc2ncnc3sccc23)oc(-c2ccco2)c1-c1ccco1", "Potency": "3.98 µM (active)"}
{"compound": "O=C(O)CC(C(=O)O)N1C(=O)/C(=C/C=C/c2ccco2)SC1=S", "note": "(centres undefined)", "Potency": "inactive"}
{"compound": "C=CCn1c(NCc2cc(C)ccc2O)nc2ccccc21", "Potency": "inactive"}
{"compound": "C[C@@H]1CN([C@@H](C)CO)C(=O)c2cc(NC(=O)CCC(F)(F)F)ccc2O[C@H]1CN(C)S(=O)(=O)c1ccc(Cl)cc1", "Potency": "inactive"}
{"compound": "COC(=O)c1[nH]c(=O)c2ccccc2c1OCc1ccccc1", "Potency": "inactive"}
{"compound": "CCOC(=O)c1c(C)[nH]c(C(=O)COC(=O)CSC)c1C", "Potency": "inactive"}
{"compound": "CN(c1cccc(NC(=O)Nc2cccc(Cl)c2)c1)S(C)(=O)=O", "Potency": "inactive"}
{"compound": "CC(C)c1ccc(CCNC(=O)c2ccc([N+](=O)[O-])cc2)cc1", "Potency": "inactive"}
{"compound": "CC(=O)c1ccc(Nc2ncnc3c2oc2ccccc23)cc1", "Potency": "inactive"}
{"compound": "Cc1cc(N2CCOCC2)nc(SCC(=O)c2ccc(Cl)cc2)n1", "Potency": "inactive"}
{"compound": "Cc1ccc(S(=O)(=O)N2CCOCC2)cc1NC(=O)CN1C(=O)NC(C)(c2ccc(Cl)cc2Cl)C1=O", "note": "(centres undefined)", "Potency": "inactive"}
{"compound": "O=C(COc1ccccc1)Nc1nnc(-c2ccc(Cl)s2)o1", "Potency": "inactive"}
{"compound": "O=C(Nc1ccc(N2CCCC2)cc1)c1ccc(Br)cc1", "Potency": "8.91 µM (active)"}
{"compound": "NC(=O)CC(NC(=O)Cc1ccc(Br)cc1)c1ccc(N2CCC(Cc3ccccc3)CC2)c([N+](=O)[O-])c1", "note": "(centres undefined)", "Potency": "inactive"}
{"compound": "CN1CCN(Cc2c(O)ccc3c(=O)c(Oc4ccccc4Cl)c(C(F)(F)F)oc23)CC1", "Potency": "inactive"}
{"compound": "O=C(Nc1ccc2c(c1)OCO2)NC1(C(F)(F)F)Oc2ccccc2O1", "Potency": "inactive"}
{"compound": "COc1ccccc1-n1c(SCC(=O)Nc2ccc(C)cc2)nc(O)cc1=O", "Potency": "inactive"}
{"compound": "CC(C)(C)C1CCC2(CC1)Nc1cccc3cccc(c13)N2", "Potency": "inactive"}
{"compound": "Cc1ccc(C(=O)N(C)CC(=O)Nc2cccc(C)c2C)o1", "Potency": "inactive"}
{"compound": "C[C@@H]1CN([C@H](C)CO)C(=O)Cc2cc(NS(=O)(=O)c3ccc(Cl)cc3)ccc2O[C@H]1CN(C)Cc1ccc(C(F)(F)F)cc1", "Potency": "10 µM (active)"}
{"compound": "COc1ccc(/C=C2/SC(=S)N(c3ccc(S(=O)(=O)Nc4nccs4)cc3)C2=O)cc1", "Potency": "3.16 µM (active)"}
{"compound": "O=C(CNC(=O)c1ccco1)Nc1ccc(S(=O)(=O)N2CCCC2)cc1", "Potency": "inactive"}
{"compound": "CCOc1ccc(Cn2nnc(C(=O)NCc3ccccc3)c2N)cc1", "Potency": "inactive"}
{"compound": "CCCNC(=O)CS(=O)Cc1nc(-c2ccccc2C)oc1C", "note": "(centres undefined)", "Potency": "inactive"}
{"compound": "O=[N+]([O-])/C(C(Cl)=C(Cl)Cl)=C(\\Sc1ccccc1)N1CCCCC1", "Potency": "inactive"}
{"compound": "O=C(C[n+]1cccc(C(=O)N/N=C/c2ccc(Br)cc2)c1)c1ccccc1", "Potency": "inactive"}
{"compound": "C=CCSC1=N/C(=C\\C=C\\c2ccco2)C(=O)S1", "Potency": "10 µM (active)"}
{"compound": "C/C(=N/NC(=O)c1cc2ccccc2cc1O)C1C(=O)c2ccccc2C1=O", "Potency": "1.78 µM (active)"}
{"compound": "O=C(CN1CCOCC1)Nc1ccc(C2CCCCC2)cc1", "Potency": "inactive"}
{"compound": "Cc1ccc(C2(C)NC(=O)N(CC(=O)c3ccc(Cl)s3)C2=O)cc1", "note": "(centres undefined)", "Potency": "11.2 µM (active)"}
